# Read-outs that look alike come from different tables or passages of the source.
# Experiments:
# Set-up in all cases: species or system human, MV4-11 + K-562 + COLO205 + SK-N-BE2 + OVCAR-8
# ACVR1B = details: read-out: apparent Kd, n = 1
# AURKB = details: read-out: apparent Kd, n = 1
# BTK = details: read-out: apparent Kd; compound concentrations: 100 nM and 1000 nM (sheet 'Samples'), CATDS: 5.3280284172791698E-3; n = 1
# BUB1 = details: read-out: apparent Kd, n = 1
# CDC42BPB = details: read-out: apparent Kd, n = 1
# EPHB1 = details: read-out: apparent Kd, n = 1
# IRAK3 = details: read-out: apparent Kd, n = 1
# MAP3K11 = details: read-out: apparent Kd, n = 1
# MAPK14 = details: read-out: apparent Kd, compound concentrations: 100 nM and 1000 nM (sheet 'Samples'), n = 1
# MARK2 = details: read-out: apparent Kd, n = 1
# PIK3CD = details: read-out: apparent Kd, n = 1
# PRKCA = details: read-out: apparent Kd, n = 1
# RPS6KA3 = details: read-out: apparent Kd, compound concentrations: 100 nM and 1000 nM (sheet 'Samples'), n = 1
# RPS6KB1 = details: read-out: apparent Kd, n = 1
# TTK = details: read-out: apparent Kd, n = 1
# NUAK2 = details: read-out: apparent Kd, compound concentrations: 100 nM and 1000 nM (sheet 'Samples'), n = 1
# PAK6 = details: read-out: apparent Kd, n = 1
# PRKAA2 = details: read-out: apparent Kd, n = 1
# [1] = compound concentrations:100 nM and 1000 nM (sheet 'Samples')
structure (smiles),measurement,setting,value
Cn1ncc2c(N)ncnc21 [SKF-18267],potency estimated from few doses,"ACVR1B; compound concentrations: 100 nM and 1000 nM (sheet 'Samples'), CATDS: 5.9618595467290699E-3",587 nM
same,potency estimated from few doses,"AURKB; compound concentrations: 100 nM and 1000 nM (sheet 'Samples'), CATDS: 5.1927798123429401E-3",756 nM
same,potency estimated from few doses,BTK,720 nM
same,potency estimated from few doses,"BUB1; compound concentrations: 100 nM and 1000 nM (sheet 'Samples'), CATDS: 3.8134095637251098E-3",1510 nM
same,potency estimated from few doses,"CDC42BPB; compound concentrations: 100 nM and 1000 nM (sheet 'Samples'), CATDS: 4.0403129227197304E-3",1300 nM
same,potency estimated from few doses,"EPHB1; compound concentrations: 100 nM and 1000 nM (sheet 'Samples'), CATDS: 5.0582838235080502E-3",796 nM
same,potency estimated from few doses,"IRAK3; compound concentrations: 100 nM and 1000 nM (sheet 'Samples'), CATDS: 5.6966714044827602E-3",636 nM
same,potency estimated from few doses,"MAP3K11; compound concentrations: 100 nM and 1000 nM (sheet 'Samples'), CATDS: 4.0610212954189503E-3",1290 nM
same,potency estimated from few doses,MAPK14; CATDS: 5.3577076045461004E-3,712 nM
same,potency estimated from few doses,"MARK2; compound concentrations: 100 nM and 1000 nM (sheet 'Samples'), CATDS: 3.8405596428901902E-3",1490 nM
same,potency estimated from few doses,"PIK3CD; compound concentrations: 100 nM and 1000 nM (sheet 'Samples'), CATDS: 4.6666042012861897E-2",40.8 nM
same,potency estimated from few doses,"PRKCA; compound concentrations: 100 nM and 1000 nM (sheet 'Samples'), CATDS: 3.58231732022705E-3",1810 nM
same,potency estimated from few doses,RPS6KA3; CATDS: 4.3523145160936898E-3,1090 nM
same,potency estimated from few doses,"RPS6KB1; compound concentrations: 100 nM and 1000 nM (sheet 'Samples'), CATDS: 4.5805386510862304E-3",976 nM
same,potency estimated from few doses,"TTK; compound concentrations: 100 nM and 1000 nM (sheet 'Samples'), CATDS: 3.8760622756019202E-3",1450 nM
CCn1c(-c2nonc2N)nc2c(C#CCN)ncc(OCCCN)c21.O=C(O)C(F)(F)F [GSK561866B],potency estimated from few doses,"RPS6KB1; compound concentrations: 100 nM and 1000 nM (sheet 'Samples'), CATDS: 9.0745453411211097E-2",699 nM
COc1cccc2c(-c3ccncc3)c(-c3ccc(F)cc3)nn12 [GW468513X],potency estimated from few doses,"ACVR1B; compound concentrations: 100 nM and 1000 nM (sheet 'Samples'), CATDS: 0.110012792882782",83.3 nM
same,potency estimated from few doses,"BUB1; compound concentrations: 100 nM and 1000 nM (sheet 'Samples'), CATDS: 4.5362878745682803E-2",739 nM
same,potency estimated from few doses,MAPK14; CATDS: 0.16592681304069401,42.8 nM
O=C(O)C(F)(F)F.O=C(O)C(F)(F)F.O=c1[nH]ccc2nc(N[C@@H]3CCCNC3)nc(Nc3ccc(S(=O)(=O)N4CCOCC4)cc3)c12.O=c1[nH]ccc2nc(N[C@@H]3CCCNC3)nc(Nc3ccc(S(=O)(=O)N4CCOCC4)cc3)c12 [GSK2177277A],potency estimated from few doses,"AURKB; compound concentrations: 100 nM and 1000 nM (sheet 'Samples'), CATDS: 9.0566947478628902E-3",373 nM
same,potency estimated from few doses,"CDC42BPB; compound concentrations: 100 nM and 1000 nM (sheet 'Samples'), CATDS: 1.0245441654914001E-2",255 nM
same,potency estimated from few doses,"MAP3K11; compound concentrations: 100 nM and 1000 nM (sheet 'Samples'), CATDS: 9.6570166700827697E-3",305 nM
same,potency estimated from few doses,"MARK2; compound concentrations: 100 nM and 1000 nM (sheet 'Samples'), CATDS: 1.4475960848297199E-2",105 nM
same,potency estimated from few doses,NUAK2; CATDS: 4.5069810988754302E-2,13.3 nM
same,potency estimated from few doses,"PAK6; compound concentrations: 100 nM and 1000 nM (sheet 'Samples'), CATDS: 6.8069472857734698E-3",1140 nM
same,potency estimated from few doses,"PRKAA2; compound concentrations: 100 nM and 1000 nM (sheet 'Samples'), CATDS: 4.4200978243391198E-2",13.7 nM
same,potency estimated from few doses,"PRKCA; compound concentrations: 100 nM and 1000 nM (sheet 'Samples'), CATDS: 8.97994124779509E-3",383 nM
same,potency estimated from few doses,RPS6KA3; CATDS: 8.0041967490872001E-3,573 nM
same,potency estimated from few doses,"TTK; compound concentrations: 100 nM and 1000 nM (sheet 'Samples'), CATDS: 6.1777236356659101E-3",1950 nM
Cc1n[nH]c2cc(Nc3ccnc(Nc4cccc(CN5CCOCC5)c4)n3)ccc12 [GW682569X],potency estimated from few doses,"IRAK3; compound concentrations: 100 nM and 1000 nM (sheet 'Samples'), CATDS: 0.17881857649065999",348 nM
same,potency estimated from few doses,"PIK3CD; compound concentrations: 100 nM and 1000 nM (sheet 'Samples'), CATDS: 0.35370860335397603",121 nM
CN(C)CC(O)COc1ccc(Nc2nccc(-c3cnn4nc(N5CCOCC5)ccc34)n2)cc1 (stereo not drawn) [GW767488X],potency estimated from few doses,IRAK3; [1],64.8 nM
same,potency estimated from few doses,TTK; [1],2040 nM
COc1cc(Nc2nccc(-c3cnn4ncccc34)n2)cc(OC)c1 [GW801372X],potency estimated from few doses,"IRAK3; compound concentrations: 100 nM and 1000 nM (sheet 'Samples'), CATDS: 2.51875293793523E-2",553 nM
same,potency estimated from few doses,"MAP3K11; compound concentrations: 100 nM and 1000 nM (sheet 'Samples'), CATDS: 1.8293530288082401E-2",1660 nM
same,potency estimated from few doses,"PIK3CD; compound concentrations: 100 nM and 1000 nM (sheet 'Samples'), CATDS: 4.4256260948390198E-2",135 nM
COc1cc(Nc2nccc(N3CCC(NC(=O)c4cccc(NC(C)=O)c4)C3)n2)cc(OC)c1OC (stereo not drawn) [GSK1379754A],potency estimated from few doses,"IRAK3; compound concentrations: 100 nM and 1000 nM (sheet 'Samples'), CATDS: 0.18683076270721999",372 nM
same,potency estimated from few doses,"RPS6KB1; compound concentrations: 100 nM and 1000 nM (sheet 'Samples'), CATDS: 8.2773531247457094E-2",1830 nM
Cc1ccccc1-n1ncc(C(=O)c2ccccc2)c1N [RO1151248-000],potency estimated from few doses,"PIK3CD; compound concentrations: 100 nM and 1000 nM (sheet 'Samples'), CATDS: 6.44780865676087E-2",184 nM
CCn1c(-c2nonc2N)nc2c(C#CC(C)(C)O)nc(O[C@@H](CN)c3ccccc3)cc21.O=C(O)C(F)(F)F [GSK1007102B],potency estimated from few doses,CDC42BPB; [1],1280 nM
same,potency estimated from few doses,MARK2; [1],173 nM
same,potency estimated from few doses,PAK6; [1],1090 nM
same,potency estimated from few doses,PRKCA; [1],1410 nM
same,potency estimated from few doses,RPS6KB1; [1],1890 nM
O=C(O)C(F)(F)F.O=c1[nH]ccc2nc(N[C@@H]3CCNC3)nc(Nc3cc(Cl)cc(Cl)c3)c12 [GSK2188764A],potency estimated from few doses,CDC42BPB; [1],1870 nM
same,potency estimated from few doses,MAP3K11; [1],813 nM
same,potency estimated from few doses,MARK2; [1],535 nM
same,potency estimated from few doses,PAK6; [1],538 nM
same,potency estimated from few doses,PRKAA2; [1],106 nM
same,potency estimated from few doses,PRKCA; [1],905 nM
same,potency estimated from few doses,RPS6KB1; [1],1520 nM
CN(c1ccc(NC(=O)NCCN2CCOCC2)cc1)c1ccnc(Nc2ccc(CS(C)(=O)=O)cc2)n1.Cl [GW830365A],potency estimated from few doses,"AURKB; compound concentrations: 100 nM and 1000 nM (sheet 'Samples'), CATDS: 8.1167400456920294E-2",384 nM
CCN(CC)Cc1ccc(Nc2nccc(-c3cnn4ncccc34)n2)cc1 [GW780056X],potency estimated from few doses,NUAK2; CATDS: 2.1304819470262599E-2,1070 nM
same,potency estimated from few doses,"PAK6; compound concentrations: 100 nM and 1000 nM (sheet 'Samples'), CATDS: 1.8956003976459398E-2",1620 nM
Cc1cccc(Nc2nc(N[C@H]3CCNC3)ncc2C(N)=O)c1.Cl [GSK2197149A],potency estimated from few doses,IRAK3; [1],1280 nM
same,potency estimated from few doses,MAP3K11; [1],1330 nM
same,potency estimated from few doses,PIK3CD; [1],10.5 nM
same,potency estimated from few doses,PRKCA; [1],437 nM
CCn1c(-c2cccnc2O)nc2cnccc21 [SB-736715],potency estimated from few doses,"ACVR1B; compound concentrations: 100 nM and 1000 nM (sheet 'Samples'), CATDS: 1.8200726561527599E-2",889 nM
same,potency estimated from few doses,"IRAK3; compound concentrations: 100 nM and 1000 nM (sheet 'Samples'), CATDS: 1.50971530533868E-2",1280 nM
same,potency estimated from few doses,"PIK3CD; compound concentrations: 100 nM and 1000 nM (sheet 'Samples'), CATDS: 9.8292238183885799E-2",84.5 nM
same,potency estimated from few doses,"TTK; compound concentrations: 100 nM and 1000 nM (sheet 'Samples'), CATDS: 1.5814183064690599E-2",1160 nM
CN(C)CCNC(=O)Nc1ccc(N(C)c2ccnc(Nc3ccc(CS(C)(=O)=O)cc3)n2)cc1.Cl [GW830900A],potency estimated from few doses,AURKB; [1],387 nM
same,potency estimated from few doses,TTK; [1],2150 nM
CC(=O)N[C@@H](Cc1ccc(OP(=O)(O)O)cc1)C(=O)N[C@H]1CCC(=O)N2CCC[C@@H](C(=O)NCc3ccc(Cl)cc3)N2C1=O [RO0325308-000],potency estimated from few doses,EPHB1; [1],71.6 nM
same,potency estimated from few doses,IRAK3; [1],1530 nM
O=C(O)C(F)(F)F.O=c1[nH]ccc2nc(N[C@@H]3CCNC3)nc(Nc3ccc4c(c3)S(=O)(=O)CC4)c12 [GSK2181306A],potency estimated from few doses,"AURKB; compound concentrations: 100 nM and 1000 nM (sheet 'Samples'), CATDS: 8.4552521896549809E-3",1530 nM
same,potency estimated from few doses,"CDC42BPB; compound concentrations: 100 nM and 1000 nM (sheet 'Samples'), CATDS: 8.6780352700712906E-3",1380 nM
same,potency estimated from few doses,"MARK2; compound concentrations: 100 nM and 1000 nM (sheet 'Samples'), CATDS: 1.1093040316995199E-2",635 nM
same,potency estimated from few doses,NUAK2; CATDS: 1.3760463216936501E-2,376 nM
same,potency estimated from few doses,"PAK6; compound concentrations: 100 nM and 1000 nM (sheet 'Samples'), CATDS: 8.7541295114789697E-3",1330 nM
same,potency estimated from few doses,"PRKCA; compound concentrations: 100 nM and 1000 nM (sheet 'Samples'), CATDS: 1.32180266874378E-2",412 nM
same,potency estimated from few doses,RPS6KA3; CATDS: 9.3639610273777898E-3,1050 nM
Nc1nc(Nc2ccccc2)cc(-c2ccc3c(N)n[nH]c3c2)n1 [GSK2225749A],potency estimated from few doses,ACVR1B; [1],293 nM
same,potency estimated from few doses,BUB1; [1],1900 nM

# Source: paper PMC11062922 (Nature Chemical Biology, 2023)
